# Laboratory results taken from PubChem BioAssay (NCATS).
# Records with an inconclusive call do not appear. Where a call stands in place of a potency, no number is given. Calls of active or inactive are those of the source. Calls come from the whole dose curve.
# Molecular target: Vitamin D3 receptor (Homo sapiens) (UniProt P11473)
# Test: qHTS assay for small molecule antagonists of vitamin D receptor signaling (AID 588541)
# Conditions: HEK293T VDR-UAS-bla, beta-lactamase ratio, antagonist mode; series mostly up to 76.7 µM
# Description: NIH Chemical Genomics Center [NCGC]
# U.S. Environmental Protection Agency [EPA]
# National Institutes of Environmental Health Sciences [NIEHS]
# National Toxicology Program [NTP]
# The Vitamin D receptor (VDR) is a member of nuclear hormone receptor superfamily and it plays a critical role in calcium homeostasis and bone metabolism. It plays a role in inducing cell differentiation, inhibiting cell growth and in thrombogenicity. So, VDR that mediates these effects represents a pharmacological target in prevention and treatment of hyperproliferative malignancies, such as cancer and psoriasis, cardiovascular, immunological, inflammatory and renal diseases etc.
# NCGC Assay Protocol Summary
# Using a beta-lactamase reporter-gene under control of Vitamin D receptor (VDR) response element, a cell-based assay [GeneBLAzer (VDR -UAS-bla assay developed by Invitrogen] was used to measure VDR ligands signaling. GeneBLAzer VDR -UAS-bla HEK293T cells were used with assay medium containing 2% charcoal-stripped FBS. The assay was performed in clear bottom black Greiner 1536-well plates. Library compounds were measured for their ability to inhibit the reporter gene activity. Compounds were screened in a titration series in 1536-well format. The fluorescence intensity (405 nm excitation, 460/530 nm emission) was measured using an EnVision plate reader. Data was normalized relative to 1-alpha,25-Dihydroxy vitaminD3 control (50 nM, 100%) and DMSO only wells (basal, 0%). Concentration-response titration points for each compound were fitted to the Hill equation yielding concentrations of half-maximal inhibition (IC50) and maximal response (efficacy) values.
# qHTS protocol for VDR beta-lactamase assay in antagonist mode
# [Step] [Parameter] [Value] [Description]
# 1. Reagent; 5 uL; 2000 cells/well
# 2. Incubation; 37 C for 5 hrs
# 4. Controls (DMSO); 23 nL,
# 5. Agonist (Stimulator); 1uL; 1-alpha,25-Dihydroxy vitaminD3 at 50 nM and 3 nM final concentrations
# 6. Incubation; 37 C for 16 hrs
# 7. Detection reagent; 1 uL of CCF4-dye
# 8. Incubation; RT for 2 hrs
# 9. Detection; Fluorescence; Envision plate reader
# Sequence of Vitamin D3 receptor (Homo sapiens) (P11473 whole entry, looked up): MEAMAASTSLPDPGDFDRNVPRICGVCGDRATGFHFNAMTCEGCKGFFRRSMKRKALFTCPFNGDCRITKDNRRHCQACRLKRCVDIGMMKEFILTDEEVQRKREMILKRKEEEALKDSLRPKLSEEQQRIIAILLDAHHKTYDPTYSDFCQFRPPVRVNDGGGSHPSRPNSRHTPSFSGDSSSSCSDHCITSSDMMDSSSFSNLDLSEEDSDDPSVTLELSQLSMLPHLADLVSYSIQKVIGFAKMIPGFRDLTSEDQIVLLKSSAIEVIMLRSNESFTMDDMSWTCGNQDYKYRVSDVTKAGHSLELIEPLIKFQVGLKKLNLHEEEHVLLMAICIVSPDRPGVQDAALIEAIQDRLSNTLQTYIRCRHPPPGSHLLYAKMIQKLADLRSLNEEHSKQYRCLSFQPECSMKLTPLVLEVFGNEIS
row,SMILES,Potency
1,CC1=NNC(=O)N(/N=C/c2cccnc2)C1,inactive
2,Cc1cnc(C2=NC(C)(C(C)C)C(=O)N2)c(C(=O)O)c1 (stereo not given),inactive
3,O=C(O)c1c(Cl)ccc2cc(Cl)cnc12,inactive
4,O=C=Nc1ccc(Cl)cc1,inactive
5,CC(C)(C)N(NC(=O)c1ccc(Cl)cc1)C(=O)c1ccccc1,inactive
6,CNC(=O)O/N=C(\SC)C(=O)N(C)C,inactive
7,CC(C)=C[C@@H]1[C@@H](C(=O)OCN2C(=O)C3=C(CCCC3)C2=O)C1(C)C,inactive
8,CCNS(=O)(=O)C(F)(F)C(F)(F)C(F)(F)C(F)(F)C(F)(F)C(F)(F)C(F)(F)C(F)(F)F,inactive
9,O=S1OC[C@@H]2[C@H](CO1)[C@@]1(Cl)C(Cl)=C(Cl)[C@]2(Cl)C1(Cl)Cl (stereo not given in full),inactive
10,O=[As](O)(O)O,inactive
11,O=C(O)C(F)(F)C(F)(F)C(F)(F)C(F)(F)C(F)(F)F,inactive
12,O=C(NC(=O)c1c(F)cccc1F)Nc1ccc(Cl)cc1,inactive
13,CNC(=S)S,inactive
14,COP(=S)(OC)Oc1c(Cl)cc(C)cc1Cl,inactive
15,C=CC(=O)NCO,inactive
16,[CH3][Sn]([Cl])([Cl])[Cl],inactive
17,S=C(S)NCCNC(=S)S,inactive
18,FC(F)(F)c1ccc(OCCCOc2c(Cl)cc(OCC=C(Cl)Cl)cc2Cl)nc1,inactive
19,CC(C)C1(C)N=C(c2ncccc2C(=O)O)NC1=O (stereo not given),inactive
20,c1ccc2c(c1)oc1ccccc12,inactive

row,SMILES,Potency
1,Clc1ccc([C@]2(Cn3cncn3)C[C@H](Br)CO2)c(Cl)c1,inactive
2,O=[N+]([O-])c1cc(C(F)(F)F)c(Cl)c([N+](=O)[O-])c1Nc1ncc(C(F)(F)F)cc1Cl,22.4 µM (active)
3,CCCC1COC(Cn2cncn2)(c2ccc(Cl)cc2Cl)O1 (stereo not given),inactive
4,COCc1cnc(C2=NC(C)(C(C)C)C(=O)N2)c(C(=O)O)c1 (stereo not given),inactive
5,CCSC(=O)N(CC)C1CCCCC1,inactive
6,CCSCc1ccccc1OC(=O)NC,inactive
7,CCOP(=S)(S)OCC,inactive
8,O=[N+]([O-])C(Br)Br,inactive
9,Nc1cccc(Cl)c1Cl,inactive
10,COP(=O)(OC)O/C(C)=C/C(=O)N(C)C,inactive
11,COc1ccc(-c2ccccc2)cc1NNC(=O)OC(C)C,inactive
12,Cn1c(-c2ccccc2)cc(-c2ccccc2)[n+]1C,inactive
13,Clc1ccc(-c2cc(Cl)c(Cl)cc2Cl)cc1Cl,inactive
14,N#CC(Cl)Cl,inactive
15,CCOP(=S)(OCC)SCn1c(=O)oc2cc(Cl)ccc21,inactive
16,CCOc1nc(F)cc2nc(S(=O)(=O)Nc3c(Cl)cccc3Cl)nn12,inactive
17,Cc1c(COC(=O)C2C(/C=C(\Cl)C(F)(F)F)C2(C)C)cccc1-c1ccccc1 (stereo not given),inactive
18,CC(C)=CC1C(C(=O)OCc2coc(Cc3ccccc3)c2)C1(C)C (stereo not given),inactive
19,CN1COCN(Cc2cnc(Cl)s2)/C1=N\[N+](=O)[O-],inactive
20,CN(C)P(=O)(N(C)C)N(C)C,inactive
